Laboratory results published in PubChem BioAssay.
Where “and” joins values, the source holds several entries; their conditions need not be identical. Equal values may be shown once. Records with an inconclusive call do not appear. For some of these results: Results with a measured potency or affinity are listed apart. Calls of active or inactive are those of the source. Unless noted, no rule for the calls is given here.

What was measured:
[1] = EMT-state selective cytotoxicity in co-culture – imaging, PC-3E GFP, TEM4-18 mCherry, primary screen (AID 1345086;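 active = compounds killing one labelled cell type while sparing the other, by normalised counts and ratio limits, not self-fluorescent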;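 as to all read-outs here: cells exposed to compound for 72 h before imaging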;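 as to red/green cell ratio (normalised): normalised mesenchymal count divided by normalised epithelial count so high means epithelial killing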); conditions: PC-3E GFP / TEM4-18 mCherry co-culture, imaging cell counts, at 1 µM; for red/green cell ratio (normalised): actives lie on both sides, counts scaled to control wells, 1 = unselective
[2] = viability loss in pontine glioma line – cell-based, JHH-DIPG-1, MIPE4.0, CellTiter-Glo, qHTS, dose response (AID 1347062; cut-off not given, nearly all actives have AC50 up to about 27 µM); conditions: JHH-DIPG-1 viability, CellTiter-Glo ATP luminescence
[3] = viability loss in pontine glioma line – cell-based, SU-DIPG-IV, MIPE4.0, CellTiter-Glo, qHTS, dose response (AID 1347063; cut-off not given, nearly all actives have AC50 up to about 30 µM;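 also: compound exposure lasted 48 hours before the viability readout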); conditions: CellTiter-Glo ATP luminescence
[4] = growth inhibition of DIPG cells – cell-based, MIPE4.0 library, CellTiter-Glo luminescence, qHTS (AID 1347066; cut-off not given, nearly all actives have AC50 up to about 30 µM;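 also: cells exposed to compound for 48 hours before readout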); conditions: SU-DIPG-VI viability, CellTiter-Glo ATP luminescence
[5] = molecular target: Mitogen-activated protein kinase 7 (Homo sapiens) (UniProt Q13164); assay: Gal4-ERK5 driven luciferase induction – cell-based, HTS, primary screen (AID 1508626;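 active = luciferase signal above three times the same-plate solvent-only control wells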;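 also: luciferase driven by Gal4-ERK5 fusion binding five Gal4 sites before minimal TATA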); conditions: HeLa Gal4-ERK5 transactivation, 18 h, at 5 µM, stronger effect = higher value
Chain of Mitogen-activated protein kinase 7 (Homo sapiens) (Q13164 whole entry, looked up, the tested form may be a part): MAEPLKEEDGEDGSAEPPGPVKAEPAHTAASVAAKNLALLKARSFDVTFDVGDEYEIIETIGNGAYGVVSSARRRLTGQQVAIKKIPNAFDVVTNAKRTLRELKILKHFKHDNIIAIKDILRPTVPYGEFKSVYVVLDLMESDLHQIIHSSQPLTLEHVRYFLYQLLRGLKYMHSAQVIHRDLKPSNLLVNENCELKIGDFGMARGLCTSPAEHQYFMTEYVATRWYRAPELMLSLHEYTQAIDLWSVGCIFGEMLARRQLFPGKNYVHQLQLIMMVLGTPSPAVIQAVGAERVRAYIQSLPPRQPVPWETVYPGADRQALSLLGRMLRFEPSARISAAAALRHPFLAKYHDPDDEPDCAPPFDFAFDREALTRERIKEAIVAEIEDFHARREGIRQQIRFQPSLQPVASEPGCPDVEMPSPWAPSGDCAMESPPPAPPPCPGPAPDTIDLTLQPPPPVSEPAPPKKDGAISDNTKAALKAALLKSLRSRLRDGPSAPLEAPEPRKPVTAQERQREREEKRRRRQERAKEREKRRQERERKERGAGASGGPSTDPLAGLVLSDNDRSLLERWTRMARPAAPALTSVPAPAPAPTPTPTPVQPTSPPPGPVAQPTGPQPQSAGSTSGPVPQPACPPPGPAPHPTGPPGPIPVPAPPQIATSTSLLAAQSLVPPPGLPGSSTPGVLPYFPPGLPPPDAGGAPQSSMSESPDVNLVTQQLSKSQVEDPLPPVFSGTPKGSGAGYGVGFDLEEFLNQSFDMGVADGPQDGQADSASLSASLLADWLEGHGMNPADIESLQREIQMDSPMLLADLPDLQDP

[6] = compounds altering viability of human ES cells (AID 493140); conditions: human embryonic stem cell survival screen; stronger effect = higher value;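 also: cells exposed to compounds for four days before counting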
[7] = P. berghei load reduction in hepatocytes – cell-based, HepG2, luciferase luminescence, HepG2 viability, primary screen (AID 624349; in the data active = parasite load remaining mostly below about 12%, no sharp cut-off; inactive = mostly above about 10%;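 also: 100% = mean of DMSO negative control wells on the same plate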); conditions: P. berghei liver stage in HepG2, luciferase luminescence, concentration not given here; parasite load remaining: stronger effect = lower value; viability: measured here: HepG2 viability without parasites
[8] = viability loss in pontine glioma line – cell-based, SU-DIPG-XVII, MIPE5.0, CellTiter-Glo, qHTS, dose response (AID 1347060; cut-off not given, nearly all actives have AC50 up to about 26 µM;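 as to AC50: cells exposed to compound for 48 hours before viability readout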); conditions: CellTiter-Glo ATP luminescence
[9] = viability loss in pontine glioma line – cell-based, SU-DIPG-XIII, MIPE4.0, CellTiter-Glo, qHTS, dose response (AID 1347061; cut-off not given, nearly all actives have AC50 up to about 37 µM;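 also: cells exposed to compound for 48 hours before readout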); conditions: CellTiter-Glo ATP luminescence
[10] = viability loss in pontine glioma line – cell-based, SU-DIPG-XIII, MIPE5.0, CellTiter-Glo, qHTS, dose response (AID 1347064; cut-off not given, nearly all actives have AC50 up to about 23 µM); conditions: CellTiter-Glo ATP luminescence
[11] = viability loss in pontine glioma line – cell-based, SU-DIPG-XXV, MIPE5.0, CellTiter-Glo, qHTS, dose response (AID 1347065; cut-off not given, nearly all actives have AC50 up to about 26 µM;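 also: cells exposed to compound for 48 hours before ATP readout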); conditions: CellTiter-Glo ATP luminescence
[12] = JHH-DIPG-1 glioma cell viability, MIPE5.0 library, CellTiter-Glo luminescence, qHTS (AID 1347067; cut-off not given, nearly all actives have AC50 up to about 26 µM;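 also: cells exposed to compound for 48 hours before readout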); conditions: JHH-DIPG-1 glioma viability, CellTiter-Glo ATP luminescence
[13] = viability loss with induced miR-34 in A549 – imaging, A549 dox-inducible miR-34, nuclei and caspase counts, primary screen (AID 1347080;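 active = compounds whose cell count with miR-34 switched on is under 0.7 times the count with it off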); conditions: A549 miR-34 inducible, Hoechst nuclei count, 48 h
[14] = compounds altering circadian rhythm period length – cell-based, LOPAC library, luminescence reporter (AID 2774); conditions: circadian reporter cells, at 7 µM, actives lie on both sides;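 also: values are relative to mean of DMSO wells on each plate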
[15] = tested on: Hepatitis C virus NS3 helicase; assay: blockers of NS3h binding to ssDNA – biochemical, fluorescence polarization, LOPAC1280 library, primary screen (AID 687035; in the data active = inhibition above about 37%); conditions: Purified HCV NS3 helicase, Cy5-dT15 ssDNA binding fluorescence polarization; stronger effect = higher value; concentration not given here
[16] = compounds altering Cy5-DNA-NS3h complex signal – biochemical, LOPAC1280, artefact control for HCV NS3 helicase inhibitor project (AID 687037); conditions: Cy5-DNA-NS3h complex fluorescence interference counterscreen
[17] = blockers of cellular phospholipid synthesis – cell-based, LOPAC library, screen 4, primary screen (AID 1347384); conditions: animal cells, phospholipid biosynthesis inhibition screen; at 10 µM
[18] = galactose survival enhancers in mitochondrial complex I cybrids – cell-based, galactose medium, ATP luminescence, primary screen (AID 1645843;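 active = z-score of at least 1.8 in each of two replicates, scored against plate mean and spread of sample wells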;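 also: positive z means more ATP and so rescue of galactose-driven cybrid death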); conditions: complex I mutant cybrid cells, 72 h, stronger effect = higher value
[19] = molecular target: ATP-dependent translocase ABCB1 (Homo sapiens) (UniProt P08183); assay: P-glycoprotein substrate transport blockade – cell-based (AID 377; in the data active = fluorescence slope change above about 50%); conditions: MDR1-expressing cells, fluorescent substrate accumulation slope; stronger effect = higher value; concentration not given here
Chain of ATP-dependent translocase ABCB1 (Homo sapiens) (P08183 whole entry, looked up): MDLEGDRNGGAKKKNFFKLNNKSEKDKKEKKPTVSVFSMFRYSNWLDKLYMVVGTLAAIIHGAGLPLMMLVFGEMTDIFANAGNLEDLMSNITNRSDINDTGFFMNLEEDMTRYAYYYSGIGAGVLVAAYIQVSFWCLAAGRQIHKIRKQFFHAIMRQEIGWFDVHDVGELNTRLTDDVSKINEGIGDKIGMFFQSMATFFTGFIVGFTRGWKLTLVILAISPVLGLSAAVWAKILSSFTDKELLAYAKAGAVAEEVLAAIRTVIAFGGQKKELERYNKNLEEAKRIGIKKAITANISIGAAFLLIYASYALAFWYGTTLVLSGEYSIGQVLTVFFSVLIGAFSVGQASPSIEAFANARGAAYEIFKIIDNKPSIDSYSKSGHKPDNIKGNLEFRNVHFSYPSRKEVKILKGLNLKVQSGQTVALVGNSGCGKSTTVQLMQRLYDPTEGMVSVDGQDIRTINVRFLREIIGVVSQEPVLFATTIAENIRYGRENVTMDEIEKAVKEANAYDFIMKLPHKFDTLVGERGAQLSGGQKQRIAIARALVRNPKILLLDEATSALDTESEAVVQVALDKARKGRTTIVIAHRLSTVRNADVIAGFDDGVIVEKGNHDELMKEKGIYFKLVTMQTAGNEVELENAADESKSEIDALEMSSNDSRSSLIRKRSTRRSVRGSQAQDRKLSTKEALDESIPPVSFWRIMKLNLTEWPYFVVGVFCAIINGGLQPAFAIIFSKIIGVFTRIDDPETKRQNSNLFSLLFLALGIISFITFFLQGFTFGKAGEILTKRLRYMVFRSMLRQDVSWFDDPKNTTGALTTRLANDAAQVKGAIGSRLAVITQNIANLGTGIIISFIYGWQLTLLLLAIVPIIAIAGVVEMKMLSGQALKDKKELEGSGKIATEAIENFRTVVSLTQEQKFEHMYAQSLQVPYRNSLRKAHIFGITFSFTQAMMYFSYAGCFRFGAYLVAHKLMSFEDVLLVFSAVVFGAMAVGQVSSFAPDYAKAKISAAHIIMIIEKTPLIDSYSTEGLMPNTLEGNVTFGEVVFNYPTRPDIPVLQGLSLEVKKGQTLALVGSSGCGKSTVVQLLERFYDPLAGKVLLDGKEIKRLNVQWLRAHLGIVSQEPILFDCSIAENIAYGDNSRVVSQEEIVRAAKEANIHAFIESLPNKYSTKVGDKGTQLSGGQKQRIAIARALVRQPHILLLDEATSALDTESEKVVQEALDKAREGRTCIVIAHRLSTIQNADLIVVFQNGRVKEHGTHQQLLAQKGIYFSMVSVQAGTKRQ

[20] = blockers of polyQ-driven CASP3 activation – cell-based (AID 1583); conditions: polyglutamine-induced caspase-3 activation, cell assay; stronger effect = higher value;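 tested at 10 µM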
[21] = yeast 75Q aggregation reduction – 75Q-TubU reporter (AID 1593); conditions: Yeast 75Q polyglutamine aggregation reporter
[22] = restoration of touch response, mutant HTT neurons – whole organism, C. elegans mechanosensory neurons, N-terminal huntingtin (AID 1599); conditions: C. elegans polyQ-huntingtin mechanosensory neurons, stronger effect = higher value
[23] = blockers of cytochrome c efflux from mitochondria – biochemical, purified mitochondria (AID 1603); conditions: stronger effect = lower value;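 also: mouse liver mitochondria challenged with calcium chloride; signal normalized to the plate average as 100%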
[24] = polyglutamine aggregate formation blockers (AID 1604); conditions: polyglutamine-induced protein aggregation inhibition assay; stronger effect = higher value; tested at 2.5 µM
[25] = glutamate transport activators, MN-1 cells, MN-1 cell line (AID 1612); conditions: MN-1 motor neuron cells, stronger effect = higher value;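 also: tested at 1 µM final; 0% = mean of DMSO vehicle wells on each plate; positive means more glutamate uptake than control and negative means less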
[26] = 75Q-TubH aggregate inhibition, S. cerevisiae, yeast (AID 1616); conditions: S. cerevisiae 75Q-TubH polyglutamine aggregation suppression; stronger effect = higher value
[27] = antimalarial activity against Dd2 strain (AID 2302;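 active = growth inhibition above 50% at the single 2 µM test dose, taken to imply half-maximal potency below 2 µM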;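 also: 0% = DMSO untreated growth and 100% = chloroquine plus artemisinin killed control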); conditions: P. falciparum Dd2 in RBCs, LDH growth readout, 72 h; at 2 µM; stronger effect = higher value
[28] = human hepatoma cell viability loss – ATP luminescence, cytotoxicity control for P. falciparum antimalarial project, primary screen (AID 2303;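 active = inhibition above 50%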;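 also: 0% = DMSO wells and 100% = digitonin-killed cells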); conditions: HepG2 viability, 24-48 h, at 10 µM, stronger effect = higher value
[29] = molecular target: L-lactate dehydrogenase (Plasmodium falciparum (isolate CDC / Honduras)) (UniProt Q27743); assay: PfLDH activity inhibition – cell lysate, 3D7 strain, counter-screen for P. falciparum growth inhibition project (AID 2304);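 also: 0% = vehicle and 100% = reference inhibitor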; conditions: P. falciparum 3D7 crude extract, LDH APAD/NBT absorbance; at 2 µM; stronger effect = higher value
Chain of L-lactate dehydrogenase (Plasmodium falciparum (isolate CDC / Honduras)) (Q27743 whole entry, looked up): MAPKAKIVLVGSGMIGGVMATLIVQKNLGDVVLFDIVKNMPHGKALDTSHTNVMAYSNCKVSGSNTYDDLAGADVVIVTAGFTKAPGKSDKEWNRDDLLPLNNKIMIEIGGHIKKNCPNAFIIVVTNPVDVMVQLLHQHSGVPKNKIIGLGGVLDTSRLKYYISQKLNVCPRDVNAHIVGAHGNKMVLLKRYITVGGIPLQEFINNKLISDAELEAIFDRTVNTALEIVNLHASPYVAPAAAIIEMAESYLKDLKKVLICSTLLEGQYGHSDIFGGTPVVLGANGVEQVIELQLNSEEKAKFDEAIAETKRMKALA

[30] = inhibition of 3D7 malaria parasite growth – strain 3D7 (AID 2306);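 also: 0% = DMSO wells and 100% = chloroquine plus artemisinin control wells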; conditions: P. falciparum 3D7 erythrocytic growth, LDH absorbance, 72 h; at 2 µM; stronger effect = higher value
[31] = MELAS cybrid and Rieske KO viability enhancers – cell-based, MELAS cybrids, Rieske KO mouse fibroblasts, CellTiter-Glo, primary screen (AID 1508586;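 active = mean z-score across replicates of 1.96 or higher in either the MELAS or the Rieske mutant cell line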;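 also: z relative to plate mean and SD of compound and empty wells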); conditions: low glucose
[32] = measured here: epithelial PC-3E GFP cell survival
[33] = measured here: mesenchymal TEM4-18 mCherry cell survival
[34] = stronger effect = lower value, cell number ratio, induced over uninduced
[35] = measured here: relative caspase fold change +Dox/-Dox
[36] = measured here: total cells with miR-34 induction, stronger effect = lower value
[37] = measured here: total cells without miR-34 induction

For CC(C)=CCC/C(C)=C/CC/C(C)=C/CC/C(C)=C/CC/C(C)=C/CC/C(C)=C/CC/C(C)=C/CC/C(C)=C/CC/C(C)=C/CO, the red/green cell ratio (normalised) [1] was 1.11 (inactive), the normalised cell number [1, 32] was 0.97 and the normalised cell number [1, 33] was 1.07. The outcome [2] was “inactive”, the outcome [3] was “inactive” and the outcome [4] was “inactive”. The luciferase signal [5] was 20 AU (inactive).
For Cc1cc2nc3c(=O)[nH]c(=O)nc-3n(CC(O)C(O)C(O)CO)c2cc1C (configuration not stated), the survival [6] was 1.58 (inactive), the parasite load remaining [7] was 149% (inactive) and 66% (inactive) and 85.7% (inactive) and the viability [7] was 87.6% and 75.7% and 118%. The red/green cell ratio (normalised) [1] was 0.96 (inactive), the normalised cell number [1, 32] was 1.14 and the normalised cell number [1, 33] was 1.1. For the same compound, the outcome [8] was “inactive”, the outcome [9] was “inactive” and the outcome [2] was “inactive”. For the same compound, the outcome [10] was “inactive”, the outcome [11] was “inactive” and the outcome [4] was “inactive”. The outcome [12] was “inactive”, the fold change [13, 34] was 0.948 (inactive) and the fold change [13, 35] was 3.38. For the same compound, the cell count [13, 36] was 12400 and the cell count [13, 37] was 13100.
For CC1=C(C(=O)O)N2C(=O)[C@@H](NC(=O)C(N)c3ccccc3)[C@H]2SC1 (some centres not stated), the period change [14] was 0.02 h (inactive), the parasite load remaining [7] was 96% (inactive) and 49.4% (inactive) and the viability [7] was 72.1% and 86.5%. For the same compound, the inhibition [15] was -4% (inactive), the fluorescence ratio (interference) [16] was 0.9 (inactive) and the red/green cell ratio (normalised) [1] was 1.15 (inactive). The normalised cell number [1, 32] was 1.06, the normalised cell number [1, 33] was 1.23 and the outcome [9] was “inactive”. For the same compound, the outcome [2] was “inactive”, the outcome [3] was “inactive” and the outcome [4] was “inactive”. The fold change [13, 34] was 1.03 (inactive) and 0.832 (inactive), the fold change [13, 35] was 1.45 and 2.29 and the cell count [13, 36] was 10100 and 11100. The cell count [13, 37] was 9800 and 13300, the outcome [17] was “inactive” and the z-score [18] was 0.41 (inactive).
In the case of OC(c1cc(C(F)(F)F)nc2c(C(F)(F)F)cccc12)C1CCCCN1 (configuration not stated), the fluorescence slope change [19] is reported as 96.4% (active), the inhibition [20] is reported as 50.1% and the score [21] is reported as 1.42. The rescue above control [22] was 0, the cytochrome c release ratio [23] was 2.44 and the inhibition of aggregation [24] was -19.6%. The glutamate uptake change [25] was -3.13%, the aggregation suppression score [26] was 1.65 and the growth inhibition [27] was 99% (active). For the same compound, the inhibition [28] was -3% (inactive), the inhibition [29] was -6% (inactive) and the growth inhibition [30] was 96% (active). For the same compound, the survival [6] was 3.83 (inactive), the red/green cell ratio (normalised) [1] was 0.94 (inactive) and the normalised cell number [1, 32] was 1.16. The normalised cell number [1, 33] was 1.1, the AC50 [8] was 20.9 µM (active) and the AC50 [3] was 26.4 µM (active). The AC50 [11] was 20.9 µM (active), the fold change [13, 34] was 0.709 (inactive) and 0.928 (inactive) and the fold change [13, 35] was 1.51 and 4.5. For the same compound, the cell count [13, 36] was 3010 and 11200, the cell count [13, 37] was 4250 and 12100 and the z-score ([31]; MELAS cybrid survival, CellTiter-Glo 48 h, stronger effect = higher value) was -2.19 (inactive). The z-score ([31]; Rieske KO mouse fibroblast survival, CellTiter-Glo 72 h) was -3.08.
